We go through 33 compounds from PubChem BioAssay AID624167 (Sanford-Burnham Center for Chemical Genomics, 2012).

The test can be described thus: inhibition of PEG-3 promoter-driven reporter – cell-based, HeLa, luciferase, CREF/GAPDH counter-screen panel, dose response (AID 624167). Conditions: CREF/GAPDH counter-screens; run 1, dose range 1, at 100 µM (top of the series). In general terms: The purpose of a counterscreen is to sort out artefacts and off-target activity.
By inhibition is commonly meant the change of the read-out against control, counted positive when it falls. As for `O=C(/C=C/c1ccc(Cl)c([N+](=O)[O-])c1)c1ccc(O)cc1`, the inhibition turned out to be 100%.

Take `COc1ccc(-n2c(O)c(/C=N/Nc3nc(C)cc(C)n3)c3ccccc3c2=O)cc1OC`: the inhibition was -8.04%.

For the compound `COc1cc(Nc2c3ccccc3nc3ccccc23)cc(OC)c1OC`, the inhibition came out at 95.9%.

On to `COc1ccc(/C=C2/CCCC(CN(C)C)C2=O)cc1` (stereo not drawn), for which the inhibition came out at 80%.

With `CN1OC[C@@H]2CN(S(=O)(=O)c3cccc(C(F)(F)F)c3)[C@H](c3ccc(-c4cc5ccccc5o4)cc3)C[C@@H]21`, the inhibition came out at 70.1%.

As for `COCCCNC(=O)c1ccc(Cn2c(=O)c3ccccc3n(Cc3ccccc3C#N)c2=O)cc1`, the inhibition was found to be 32.3%.

For the compound `CC(C)CCCCCCCCCCCCC(=O)NCC(=O)NC1C(O)C(O)C(Nc2ncnc3nc[nH]c23)OC1C(O)CO` (stereo not drawn), the inhibition is 94.6%.

With `COc1cccc(/C=N/NC(=O)c2c(C)nc3ccc(Cl)cn23)c1O`, the inhibition was -55.4%.

Take `C/C(=N\NC(=O)c1c(C)nc2ccccn12)c1ccc(O)cc1O`: the inhibition was 3.34%.

For `CN(C)CC1CCC/C(=C\c2ccc(OC(=O)c3ccc(Cl)cc3)cc2)C1=O` (stereo not drawn), the inhibition was determined as 76%.

For `Cc1cc(C(=O)Nc2cccc(C(=O)O)c2)oc1C`, the inhibition was found to be 89.9%.

With `CCC(=O)NC(c1ccc(C)cc1)c1ccc2cccnc2c1O` (stereo not drawn), the inhibition amounted to 36.2%.

For the compound `OCCCNc1nccc(-c2cc(Nc3cccc(Cl)c3)ncn2)n1`, the inhibition is 34.2%.

Take `C=CCc1cccc(/C=N/NC(=O)C(C)Nc2cccc(C)c2)c1O` (stereo not drawn): the inhibition turned out to be 29%.

Consider `CCOc1cccc(/C=N/NC(=S)Nc2cc(S(=O)(=O)N3CCOCC3)ccc2N2CCOCC2)c1O`, for which the inhibition was -13.9%.

With `C/C(=N\NC(=O)c1cc(C2CC2)nc2ccccc12)c1ccc(O)cc1O`, the inhibition came out at 22.7%.

As for `CC(C)(C)c1ccc(Oc2ccc(N)cc2)cc1`, the inhibition stood at 90.1%.

Turning to `CN(O)C(=S)c1ccccc1`, the inhibition was determined as 3.97%.

On to `CCc1ccc(/C=C2\SC(=S)N(CCCC(=O)Nc3ccccn3)C2=O)cc1`, for which the inhibition is 78.8%.

In the case of `CCCCCCN1C=C/C(=C\C=C(C#N)C#N)c2ccccc21`, the inhibition was 50.3%.

In the case of `CCSc1nc2ccccc2n1C(=O)/C=C\c1ccc(OC)c(OC)c1`, the inhibition was 77.4%.

On to `COc1cc(OC)c2cc(C(=O)N/N=C/c3ccccc3O)[nH]c2c1`, for which the inhibition is 79.9%.

In the case of `CC(=O)NC(c1ccc(Cl)cc1Cl)c1ccc2cccnc2c1O` (stereo not drawn), the inhibition is 55.7%.

Regarding `O=C(N/N=C/c1c(O)ccc2ccccc12)c1ccc(CO)nc1`, the inhibition is -8.84%.

On to `CCCC(=O)NC(c1ccc(Cl)cc1)c1ccc2cccnc2c1O` (stereo not drawn), for which the inhibition was 70.4%.

As to `O=C(NNC(=O)c1cccnc1SCc1cccc([N+](=O)[O-])c1)c1ccccn1`, the inhibition turned out to be 6.38%.

As for `N=c1n(CC(=O)c2ccc([N+](=O)[O-])cc2)c2ccccc2n1Cc1ccc(Cl)cc1`, the inhibition was 86%.

In the case of `O=C(CCl)N1c2ccccc2Sc2ccc3ccccc3c21`, the inhibition was 100%.

For `Oc1[nH]c2ccc(Br)cc2c1N=NC(=S)N1CCOCC1`, the inhibition worked out at 75.3%.

Regarding `CCCCCCCn1c(=N)n(CC(=O)c2ccco2)c2ccccc21`, the inhibition was determined as 92.5%.

On to `NC(C(=O)O)C1ON=C(Cl)C1O` (stereo not drawn), for which the inhibition is 67%.

Turning to `O=c1c2ccccc2sc2nc(CCl)nn12`, the inhibition amounted to 100%.

In the case of `CC(C)CC1C(=O)N(Cc2cn(Cc3ccco3)nn2)CCS(=O)(=O)N1Cc1ccc(-c2ccc(F)cc2)cc1` (stereo not drawn), the inhibition was determined as 60.2%.
